# In PubChem BioAssay (NCI):
# This is part of a sample that, as a whole, favours compounds with a hit. Of some 83,000 tested, about 20% had one in any assay.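 Treatment: one concentration, 48 hours, 96-well format. Scoring: percent growth, with anything below 10 considered active.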 Unmarked numbers belong to inactive results. Calls of active or inactive are those of the source.
# Tested on: SF-295 CNS
# Test: NCI-60 one-dose screen, 48 h (100 = growth as untreated, 0 = no growth, -100 = all killed)
# Details: 10 µM unless noted
row,Compound,growth
1,O=NN1CCCc2cccc(O)c21,31%
2,Fc1ccc2c(c1)c(-c1nc(-c3c[nH]c4ncccc34)cs1)cn2CCN1CCOCC1,62%
3,CC(=O)Nc1nc2c(s1)CC[C@@]1(C)C2=CC[C@H]2[C@@H]3CC[C@H](O)[C@@]3(C)CC[C@@H]21,36.4%
4,CN(C)CC(C(=O)Cc1ccccc1)c1ccccc1 (stereo unspecified),113%
5,CCOC(=O)[C@@H](C)C[C@H](Cc1ccccc1)NC(=O)c1csc([C@@H](C[C@H](C(C)C)N(C)C(=O)[C@H](CCC(C)C)NC(=O)[C@H]2CCCCN2C)OC(C)=O)n1,12.2%
6,CCCCCCCCCCCCCCCCCC1OC[C@H](COC(=O)O[C@@H](C(=O)O[C@H]2C[C@@]3(O)[C@@H](OC(=O)c4ccccc4)[C@@H]4[C@]5(OC(C)=O)CO[C@@H]5C[C@H](O)[C@@]4(C)C(=O)[C@H](OC(C)=O)C(=C2C)C3(C)C)[C@@H](NC(=O)c2ccccc2)c2ccccc2)O1 (stereo partly specified),53%
7,c1cnc2[nH]cc(-c3csc(-c4cn(CCCCN5CCCCC5)c5ccccc45)n3)c2c1,94.8%
8,C=C1C[C@](OC)([C@H](O)C(=O)N[C@@H](OC)[C@@H]2C[C@@H](O)C(C)(C)[C@@H](C[C@@H](COC)OC)O2)O[C@H](C)[C@@H]1C,-51.4% (active)
9,O=C(Nc1ccc(O)cc1)C(Cl)(Cl)Cl,99.8%
10,Cc1c(NS(=O)(=O)c2ccccc2)ccc([N+](=O)[O-])c1Cl,31%
11,CCCCN1CCCC[C@@H]1C(=O)N[C@H](C(=O)N(C)[C@H](C[C@@H](OC(C)=O)c1nc(C(=O)NC2CCC(C(=O)OC)CC2)cs1)C(C)C)C(C)C (stereo partly specified),18.6%
12,Cn1cc(-c2csc(-c3cn(CCCCN4CCCCC4)c4ccc(F)cc34)n2)c2cccnc21,99.7%
13,CC1=C(CN)C2=C(C)C3(CC3)[C@@](C)(O)C(=O)C2=C1,78.9%
14,CC(=O)O[C@H]1C(=O)[C@@]2(C)[C@H]([C@H](OC(=O)c3ccccc3)[C@]3(O)C[C@H](OC(=O)[C@H](OC(=O)OC[C@H]4COC(C)(C)O4)[C@@H](NC(=O)c4ccccc4)c4ccccc4)C(C)=C1C3(C)C)[C@]1(OC(C)=O)CO[C@@H]1C[C@@H]2O,-6.58% (active)
15,Cn1cc(-c2csc(-c3cn(CCN4CCOCC4)c4ccc(F)cc34)n2)c2cccnc21,29.2%
16,Brc1ccc2c(c1)c(-c1nc(-c3c[nH]c4ncccc34)cs1)cn2CCN1CCOCC1,74.4%
17,COC(=O)[C@@H](C)C[C@H](Cc1ccccc1)NC(=O)c1csc([C@@H](C[C@H](C(C)C)N(C)C(=O)[C@@H](NC(=O)[C@H]2CCCCN2C)C2CCCCC2)OC(C)=O)n1,-3.03% (active)
18,CC(=O)OC1CCC2(C)C(CCC3C2CC(=O)C2(C)C3CC(Sc3ccc(N(CCCl)CCCl)cc3)C2C(C)=O)C1 (stereo unspecified),67.6%
19,COc1ccc(S(=O)(=O)N(Cc2ccc3c(c2)C=CC(C)(C)O3)c2ccccc2)cc1OC,70.6%
20,CC[C@H](C)[C@H](NC(=O)[C@H]1CCCCN1C)C(=O)N(C)[C@H](CC(=O)c1nc(C(=O)N[C@@H](Cc2ccccc2)C[C@H](C)C(=O)O)cs1)C(C)C,87.4%
21,COC(=O)[C@@H](C)C[C@H](Cc1ccccc1)NC(=O)c1csc([C@@H](C[C@H](C(C)C)N(C)C(=O)[C@@H](NC(=O)C23CC(NC(C)=O)(C2)C3)C2CC2)OC(C)=O)n1,82%
22,O=C1CC2(CC3(Cl)C(Cl)=C(Cl)C2(Cl)C3(Cl)Cl)C(=O)O1 (stereo unspecified),100%
23,C[n+]1c(/C=C/c2ccc(N(CCCl)CCCl)cc2)sc2ccccc21,55.7%
24,CC[C@H](C)[C@H](NC(=O)NC(C)(C)C)C(=O)N(C)[C@H](C[C@@H](OC(C)=O)c1nc(C(=O)N[C@@H](Cc2ccccc2)C[C@H](C)C(=O)OC)cs1)C(C)C,12.2%
25,CCCCCCCC[N+](C)(CCCCCCCC)CCCCCCCC,-94.8% (active)
26,CC(=O)O[C@H]1C(=O)[C@@]2(C)[C@H]([C@H](OC(=O)c3ccccc3)[C@]3(O)C[C@H](OC(=O)[C@H](OC(=O)OC[C@@H]4COC(C)(C)O4)[C@@H](NC(=O)c4ccccc4)c4ccccc4)C(C)=C1C3(C)C)[C@]1(OC(C)=O)CO[C@@H]1C[C@@H]2O,-7.77% (active)
